This note sets out measurements from PubChem BioAssay.

The target in assay [1] is Cell division control protein 42 homolog (Homo sapiens) (UniProt P60953). The assay can be described thus: activated mutant Cdc42 GTP-binding inhibitors, dose response, biochemical, multiplex bead flow cytometry, Bodipy-FL-GTP (AID 1333;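 active means fitted half-maximal concentration within the tested dose range, moderate curve steepness, a statistically real signal drop, and little compound fluorescence or tag-binding interference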).
Cell division control protein 42 homolog (Homo sapiens), sequence (P60953 whole entry, looked up): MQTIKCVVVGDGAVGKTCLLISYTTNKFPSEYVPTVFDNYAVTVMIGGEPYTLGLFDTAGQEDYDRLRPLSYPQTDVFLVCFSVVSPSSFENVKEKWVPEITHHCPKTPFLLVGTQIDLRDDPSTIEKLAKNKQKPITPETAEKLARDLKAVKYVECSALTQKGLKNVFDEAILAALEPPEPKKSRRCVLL
The target is the same in assay [2]. The assay can be described thus: wildtype Cdc42 GTP-binding inhibitors, dose response, biochemical, multiplex bead flow cytometry, Bodipy-FL-GTP (AID 1334;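 active means fitted half-maximal concentration within the tested range, moderate curve steepness, significant signal drop, and little compound fluorescence or bead-linkage interference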). As to conditions: bead-based flow cytometry, Bodipy-FL-GTP binding to GST-Cdc42; at 100 µM (top of the series) unless noted. In general terms: In flow cytometry, cells or beads pass a laser one at a time.
Assay [3] concerns the target GTPase HRas (Homo sapiens) (UniProt P01112). The assay can be described thus: inhibitors of GTP binding to wildtype Ras, dose response, biochemical, multiplex bead flow cytometry (AID 1335;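 active means fitted half-maximal concentration within 10 nM to 100 µM, steepness 0.5 to 2, significant signal drop, low assay interference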). As to conditions: bead-based flow cytometry, Bodipy-GTP binding to GST-Ras; at 100 µM (top of the series) unless noted.
Assay [4] relates to Ras-related protein Rab-7a (dog), GTP binding. In words: Rab7 GTP binding inhibitors, potency, dose response, biochemical, wildtype, multiplex bead flow cytometry (AID 1336; call rule not given here).
Assay [5] addresses Ras-related C3 botulinum toxin substrate 1 (Homo sapiens) (UniProt P63000). In words: wildtype Rac1 GTP binding inhibitors, dose response, biochemical, multiplex bead flow cytometry (AID 1340). As to conditions: GST-Rac1 beads, Bodipy-FL-GTP binding; at 100 µM (top of the series) unless noted.
Assay [6] concerns the target GTPase HRas (Homo sapiens) (UniProt P01112). In words: activated Ras mutant GTP binding inhibitors, dose response, biochemical, multiplex bead flow cytometry (AID 1341;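 active means dose-response curve with midpoint inside the tested range, moderate steepness, significant amplitude and little compound fluorescence or bead-attachment interference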;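 further: GST-tagged constitutively activated Ras mutant immobilized on beads and multiplexed with other GTPases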).

Molecules are shown by their SMILES. For part of these data: Entries with a potency or affinity are not part of this list. The source made the active and inactive calls.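 How the source made its calls, unless noted: active means dose curve with midpoint inside tested range, moderate steepness, plateau gap beyond fit error, low compound glow and bead-link interference; inactive means the rest.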

GTPase HRas (Homo sapiens), sequence (P01112 whole entry, looked up): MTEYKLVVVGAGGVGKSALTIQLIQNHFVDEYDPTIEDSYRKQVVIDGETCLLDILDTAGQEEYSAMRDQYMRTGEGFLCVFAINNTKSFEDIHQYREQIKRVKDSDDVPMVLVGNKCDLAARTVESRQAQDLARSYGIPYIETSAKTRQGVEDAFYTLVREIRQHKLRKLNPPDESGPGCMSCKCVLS

Turning to `Cc1cc2nc3c(=O)n(C4CCCCC4)c(=O)[nH]c3nc2cc1N`, the result in assay [1], in assay [4] and in assay [6] was inactive. Also, in assay [2], the fluorescence, percent of control (lower = inhibition) amounted to 42.7%. This compound also gave a GTP binding, percent of control in assay [3] of 53.2%. Also, the GTP binding signal, raw median fluorescence (lower = inhibition) (MCF (arbitrary fluorescence units)) in assay [5] was 146.
On to `Cc1ccc(-c2cn3cccc(C)c3n2)cc1`, for which the call in assay [1], in assay [4] and in assay [6] was inactive. The compound further returned a fluorescence, percent of control (lower = inhibition) in assay [2] of 35.6%. For the same compound, in assay [3], the GTP binding, percent of control is 86%. The GTP binding signal, raw median fluorescence (lower = inhibition) (MCF (arbitrary fluorescence units)) in assay [5] amounted to 167.
Regarding `Cc1[nH]c2ccccc2c1/C=C/C(=O)c1ccccc1`, the call in assay [1], in assay [4] and in assay [6] was inactive. The compound further had a fluorescence, percent of control (lower = inhibition) in assay [2] of 68.9%. In assay [3], this compound showed a GTP binding, percent of control of 81.7%. In addition, the GTP binding signal, raw median fluorescence (lower = inhibition) (MCF (arbitrary fluorescence units)) in assay [5] is 216.
Turning to `Cc1c(C=O)c2ccccn2c1C(=O)c1ccc(Cl)c([N+](=O)[O-])c1`, the compound was classed as inactive in assay [1], in assay [4] and in assay [6]. The compound also had a fluorescence, percent of control (lower = inhibition) in assay [2] of 31.5%. Moreover, the GTP binding, percent of control in assay [3] was determined as 78.3%. In assay [5], this compound had a GTP binding signal, raw median fluorescence (lower = inhibition) (MCF (arbitrary fluorescence units)) of 247.
For the compound `Cc1csc(NC(=O)c2cc(=O)[nH]c3ccc(S(=O)(=O)N4CCOCC4)cc23)n1`, the outcome in assay [1], in assay [4] and in assay [6] was inactive. This compound returned a fluorescence, percent of control (lower = inhibition) in assay [2] of 31.8%. In assay [3], this compound showed a GTP binding, percent of control of 74.5%. The compound further came in with a GTP binding signal, raw median fluorescence (lower = inhibition) (MCF (arbitrary fluorescence units)) in assay [5] of 190.
Turning to `COc1cc(/C=N/NC(=O)CCN2CCN(c3ccccc3)CC2)cc(OC)c1OC`, the outcome in assay [1], in assay [4] and in assay [6] was inactive. Further, in assay [2], the fluorescence, percent of control (lower = inhibition) is 34.6%. This compound displayed a GTP binding, percent of control in assay [3] of 77.3%. In assay [5], this compound showed a GTP binding signal, raw median fluorescence (lower = inhibition) (MCF (arbitrary fluorescence units)) of 236.
As to `N#Cc1c2nc3ccccc3nc2n2cc(NC(=O)c3ccc(F)cc3)ccc12`, the result in assay [1], in assay [4] and in assay [6] was inactive. For the same compound, the fluorescence, percent of control (lower = inhibition) in assay [2] was 49.3%. In addition, the GTP binding, percent of control in assay [3] was determined as 64.8%. In assay [5], this compound showed a GTP binding signal, raw median fluorescence (lower = inhibition) (MCF (arbitrary fluorescence units)) of 158.
Take `COc1ccccc1OCCn1cc(C(=O)O)c2cc(C)ccc21`: the outcome in assay [1], in assay [4] and in assay [6] was inactive. The compound further gave a fluorescence, percent of control (lower = inhibition) in assay [2] of 62.1%. This compound also had a GTP binding, percent of control in assay [3] of 212%. The same compound returned a GTP binding signal, raw median fluorescence (lower = inhibition) (MCF (arbitrary fluorescence units)) in assay [5] of 57.3.
With `COc1cccc(/C=C2\SC(=S)N(NC(=O)c3ccncc3)C2=O)c1`, the compound was called inactive in assay [1], in assay [4] and in assay [6]. This compound also displayed a fluorescence, percent of control (lower = inhibition) in assay [2] of 26.6%. The GTP binding, percent of control in assay [3] was 63.7%. In addition, the GTP binding signal, raw median fluorescence (lower = inhibition) (MCF (arbitrary fluorescence units)) in assay [5] is 116.
Consider `Cc1ccc(OCCSc2nc3ccccc3n2CC(=O)O)c(C)c1`, for which the compound was classed as inactive in assay [1], in assay [4] and in assay [6]. This compound showed a fluorescence, percent of control (lower = inhibition) in assay [2] of 55.9%. The compound also came in with a GTP binding, percent of control in assay [3] of 85%. The same compound displayed a GTP binding signal, raw median fluorescence (lower = inhibition) (MCF (arbitrary fluorescence units)) in assay [5] of 29.2.
Regarding `Cc1ccc2c(c1)c1nnc(SCC(=O)Nc3cccc(Cl)c3C)nc1n2CC(=O)O`, the outcome in assay [1], in assay [4] and in assay [6] was inactive. Also, the fluorescence, percent of control (lower = inhibition) in assay [2] stood at 35.2%. Also, the GTP binding, percent of control in assay [3] came to 80.1%. Besides, the GTP binding signal, raw median fluorescence (lower = inhibition) (MCF (arbitrary fluorescence units)) in assay [5] amounted to 245.
Turning to `Cc1nnc2ccc(-c3ccc(NC(=O)c4ccco4)cc3)nn12`, the call in assay [1], in assay [4] and in assay [6] was inactive. In assay [2], this compound came in with a fluorescence, percent of control (lower = inhibition) of 69.8%. In assay [3], this compound displayed a GTP binding, percent of control of 109%. Besides, in assay [5], the GTP binding signal, raw median fluorescence (lower = inhibition) (MCF (arbitrary fluorescence units)) was found to be 215.
For the compound `O=C1NC(=S)N/C1=C/c1cc([N+](=O)[O-])ccc1O`, the call in assay [1], in assay [4] and in assay [6] was inactive. In assay [2], the fluorescence, percent of control (lower = inhibition) stood at 60.7%. The compound also gave a GTP binding, percent of control in assay [3] of 157% [at 33.3 µM]. Besides, the GTP binding signal, raw median fluorescence (lower = inhibition) (MCF (arbitrary fluorescence units)) in assay [5] is 185 [at 33.3 µM].
Consider `Cc1nc2ncccn2c1-c1csc(Nc2ccc(O)cc2)n1`, for which the call in assay [1], in assay [4] and in assay [6] was inactive. The same compound came in with a fluorescence, percent of control (lower = inhibition) in assay [2] of 20.9%. Also, the GTP binding, percent of control in assay [3] was determined as 46.8%. Besides, in assay [5], the GTP binding signal, raw median fluorescence (lower = inhibition) (MCF (arbitrary fluorescence units)) turned out to be 106.
On to `Nc1cccc(S(=O)(=O)c2cccc(N)c2)c1`, for which the call in assay [1], in assay [4] and in assay [6] was inactive. In addition, the fluorescence, percent of control (lower = inhibition) in assay [2] amounted to 96.8%. In assay [3], this compound gave a GTP binding, percent of control of 150%. Moreover, the GTP binding signal, raw median fluorescence (lower = inhibition) (MCF (arbitrary fluorescence units)) in assay [5] is 191.
